# Screening data deposited in PubChem BioAssay by National Center for Advancing Translational Sciences (NCATS).
# This is one part of a sample in which hits are shown more often than they occur.
# Tb PYK inh: qHTS of Trypanosoma Brucei Inhibitors; TbPYK enzyme, Kinase-Glo Plus ATP luminescence, 45 min; Potency, µM (top dose mostly 76.8 µM), for inactives: at the top dose activity, negative = inhibition, actives largely listed as inhibitors; hit rate 0.12% among 410,000; AID 624173, 2012; further: potency means the concentration at half of the fitted maximal effect; on the % scale 0 is the no-effect control and ±100 the full control effect; nearly all actives have a fitted effect of over 50% in size
#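 Quantitative HTS: titrated library compounds versus trypanosomal pyruvate kinase in TEA buffer (pH 7.2) containing KCl, MgCl2, BSA and Tween-20. Reactions were initiated with ADP, 130 uM final. Kinase-Glo Plus luminescence was read after 45 min at RT.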
# Cycloheximide cs: Cycloheximide Counterscreen for Small Molecule Inhibitors of Shiga Toxin. cell reporter, cycloheximide protein synthesis inhibition counterscreen. max response, %. hit rate 12% among 300,000; in the data active means max response mostly above about 13%, no sharp cut-off; inactive means mostly below about 14%; further: read at 38.3 µM for the half of the compounds with a filed dose; 0% is about no effect
# RE007 growth inh: qHTS Assay for Inhibitors of the HIV-1 protein Vpr; Potency, µM (top dose mostly 92.2 µM), for the others: at the top dose activity change, negative = less growth, hits mostly inhibitors; hit rate 0.21% among 360,000; S. pombe RE007 Vpr strain, BacTiter-Glo ATP luminescence, 24 h; active means well fitted falling curve with a large enough effect; inconclusive means small, poorly fitted or top-dose-only effect; inactive means no such curve, though single readings can be large or run the other way; further: potency means the concentration at half of the fitted maximal effect; on the % scale 0 is the no-effect control and ±100 the full control effect; nearly all actives have a fitted effect of over 50% in size
#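 Fission yeast strain RE007, carrying one chromosomally integrated HIV-1 vpr copy, was seeded at OD 0.01 in PMG+AL medium with 23 nL pinned compound. After 24 h at 30 °C and 99% humidity, viability was read by BacTiter-Glo luminescence.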
# LmPK inh: qHTS Assay for Inhibitors of Leishmania Mexicana Pyruvate Kinase (LmPK) | Q27686 | purified LmPK, Kinase-Glo ATP luminescence, 1 h | Potency, µM (top dose mostly 57.5 µM), for inactives: at the top dose activity change, negative = inhibition, hits mostly inhibitors | hit rate 0.37% among 290,000; further: potency means the concentration at half of the fitted maximal effect; on the % scale 0 is the no-effect control and ±100 the full control effect
# Target sequence (Q27686 whole entry, looked up): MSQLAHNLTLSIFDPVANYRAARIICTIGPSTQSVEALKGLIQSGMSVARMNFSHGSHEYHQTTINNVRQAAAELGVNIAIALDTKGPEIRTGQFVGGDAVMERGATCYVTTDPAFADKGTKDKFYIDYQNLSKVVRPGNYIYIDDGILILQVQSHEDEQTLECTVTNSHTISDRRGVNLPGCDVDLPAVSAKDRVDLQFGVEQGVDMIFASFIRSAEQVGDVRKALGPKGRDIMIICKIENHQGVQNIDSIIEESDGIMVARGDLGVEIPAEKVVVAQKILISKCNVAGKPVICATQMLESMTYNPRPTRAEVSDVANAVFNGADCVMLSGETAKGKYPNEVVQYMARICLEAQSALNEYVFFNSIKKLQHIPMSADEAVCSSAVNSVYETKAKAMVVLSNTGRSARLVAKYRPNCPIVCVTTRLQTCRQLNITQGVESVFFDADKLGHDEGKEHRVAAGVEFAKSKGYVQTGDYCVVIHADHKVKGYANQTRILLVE
#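 Screened at intermediate enzyme activity to detect both inhibitors and activators: LmPK at 0.1 nM, with a 0.5 nM enzyme column as activation reference. PEP 0.5 mM, ADP 0.1 mM; ATP detected by luminescence after 1 h.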
# FBPA Giardia inh: qHTS Assay for Inhibitors of Fructose-1,6-bisphosphate Aldolase from Giardia Lamblia. AID 2451, 2010. hit rate 0.71% among 290,000. A8B2U2. Potency, µM (top dose mostly 59.6 µM), for inactives: top-dose activity, negative = inhibition, usual class: inhibitors. purified Giardia FBPA; further: potency means the concentration at half of the fitted maximal effect; on the % scale 0 is the no-effect control and ±100 the full control effect; nearly all actives have a fitted effect of over 55% in size
#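 40 nM FBPA preincubated 10 min at RT with compound (up to 57.5 uM final), then substrate plus GAPDH/TPI/NAD/arsenate coupling and diaphorase/resazurin added. Fluorescence read after 20 min at RT, 525/598 nm.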
# Shiga toxin inh: A qHTS for Small Molecule Inhibitors of Shiga Toxin | Vero cells, Shiga toxin protein synthesis inhibition reporter | inhibition, % at 38.7 µM | hit rate 9.2% among 290,000 | AID 2315, 2010; in the data active means inhibition mostly above about 28%, no sharp cut-off; inactive means mostly below about 43%; further: 0% is about no effect
# An asterisk follows results filed as active; ? = inconclusive; nt = no result given; [ ] = another dose, or the depositor's remark. Unless noted, the call rests on the fitted dose curve; in most records, active means well fitted curve in the direction sought with a large enough effect; inconclusive means small, poorly fitted or top-dose-only effect, or another doubt; inactive means no such curve, though single readings can be large; an effect the other way counts as inactive or inconclusive.
SMILES,Tb PYK inh,Cycloheximide cs,RE007 growth inh,LmPK inh,FBPA Giardia inh,Shiga toxin inh
O=C(CSc1nnc(C2CCCCC2)o1)N1CCCCC1,-6%,31*,19%,-3%,8%,81*
O=C(CSc1nc2c(c(=O)[nH]1)CCC2)Nc1cccc(O)c1,-5%,nt,nt,nt,nt,nt
CCOC(=O)c1cnn(-c2cc(Oc3ccccc3)ncn2)c1N,-10%,-1,-11%,0%,4%,-3
CN(CCOc1ccccc1)CC(=O)Nc1ccc(Br)cc1F,0%,-2,-14%,-2%,0%,-5
CC(=O)n1cc(/C=N/NC(=O)c2cccc(O)c2)c2ccccc21,1%,36*,-6%,-3%,7%,59*
O=C(Nc1ccc(Cl)cn1)c1cccc(S(=O)(=O)N2CCCC2)c1,-5%,14*,3%,7%,1%,41*
COc1ccc(/C=C2/CCc3ccccc3C2=O)cc1CN1CCOCC1,-6%,51*,-8%,-5%,-5%,92*
N#CCCn1c(=O)cnc2cnc(N3CCOCC3)nc21,-7%,nt,nt,nt,2%,nt
O=C(CCCOC(=O)c1ccc(O)cc1O)c1ccc(Br)cc1,-21%,nt,-7%,nt,nt,nt
COc1ccccc1NC(=S)NC(=O)/C=C/c1ccco1,-10%,7,-17%,5%,-14%,9
O=C(N/N=C/c1ccc(Cl)cc1)c1ccc2nc[nH]c2c1,2%,nt,-4%,nt,nt,nt
CC(=O)N1CCCc2cc(S(=O)(=O)N3CCCC(C(=O)N4CCN(c5ccccc5F)CC4)C3)ccc21 (centres undefined),5%,nt,nt,nt,nt,nt
O=C(Nc1ccccc1Cl)Nc1ccccc1Cl,0%,21*,-7%,2%,0%,32
Cc1ccc(-c2cc3nc(-c4ccccc4)cc(N)n3n2)cc1,-3%,38*,-2%,1%,-1%,82*
Cc1ccc(C)c(C(=O)Nc2nc3ccccc3[nH]2)c1,3%,24,0%,3%,-10%,61*
O=C(CN(c1ccccc1)S(=O)(=O)c1ccc(F)cc1)NCc1cccs1,0%,nt,1%,nt,nt,nt
C(=C\c1nc2ccccc2[nH]1)/c1ccccc1,?,21*,32µM*,8.9µM*,-22%,68*
COc1ccc(-c2cn3cc(C)ccc3n2)cc1F,6%,16*,-28%,-27%,?,15
COc1ccc(CNc2nc(-c3ccccc3)nn2C(=O)c2ccc([N+](=O)[O-])cc2)cc1,-3%,32*,17%,2%,-1%,75*
CN(C)S(=O)(=O)c1cccc(NC(=S)N/N=C/C2CC=CCC2)c1 (centres undefined),?,9,-2%,-10%,-5%,-3
CCC(=O)c1ccc(OCC(O)Cn2nnc3ccccc32)cc1 (centres undefined),1%,45*,3%,4%,5%,65*
CC(O)CNC(=O)Cc1cc(=O)[nH]c(=O)[nH]1 (centres undefined),4%,-2,-6%,-4%,3%,12
O=C(NCc1ccccc1)c1ccc2c(c1)sc1nc(-c3ccc(F)cc3)cn12,3%,nt,nt,nt,nt,nt
COc1ccc(Cl)cc1NC(=O)CN1C(=O)COc2ccc(S(=O)(=O)NC3CCCC3)cc21,3%,nt,nt,nt,nt,nt
Cc1cc(C)c(-n2c(SCc3nc4ccccc4s3)n[nH]c2=O)c(C)c1,-5%,4,4%,0%,-2%,6
SMILES,Tb PYK inh,Cycloheximide cs,RE007 growth inh,LmPK inh,FBPA Giardia inh,Shiga toxin inh
Cn1ccc(C(=O)N/N=C/c2c[nH]c3ccccc23)n1,2%,45*,0%,0%,4%,59*
CN1CCN(C(=O)c2cc3cc(F)ccc3[nH]2)CC1,-8%,16,-11%,-3%,6%,-7
O=C(Oc1ccc(-c2ccccc2)cc1)N1CCOCC1,0%,39*,-20%,-13%,-1%,109*
C=CCOc1ccc(/C(O)=C2/C(=O)C(=O)N(CCCn3ccnc3)C2c2cccs2)cc1 (centres undefined),4%,49*,11%,7%,25%,137*
CCc1nnc(SCc2nc(-c3ccccc3)oc2C)c2cc3sccc3n12,5%,nt,nt,nt,nt,nt
COc1ccc(Nc2nc(NCCO)nc(OC)n2)cc1,-7%,2,-1%,-1%,0%,9
CCOC(=O)CNC(=S)N(CCCN1CCN(C)CC1)Cc1cccs1,1%,3,19%,0%,8%,33
O=C(Cc1cccs1)Nc1nc2ccccc2s1,2%,30*,-10%,-1%,1%,111*
NC(=O)c1nnn(-c2ccccc2)c1N,-9%,-2,6%,-6%,1%,14
CCn1nc(C)c(CNC(=O)CCc2nnc(-c3ccc(C(C)=O)s3)o2)c1C,-6%,-3,1%,2%,3%,19
COc1ccc([C@@H]2CC(=O)c3c(O)cc(O[C@@H]4O[C@H](CO[C@@H]5O[C@@H](C)[C@H](O)[C@@H](O)[C@H]5O)[C@@H](O)[C@H](O)[C@H]4O)cc3O2)cc1,nt,-3,nt,nt,0%,-18
Nc1ccc2nc(-c3ccc(Cl)cc3)[nH]c2c1,0%,62*,-28%,-2%,-22%,97*
O=C(COC(=O)c1ccco1)NCCNC(=O)COC(=O)c1ccco1,-1%,4,-17%,-8%,nt,-29
O=C(NC1CCCCC1)c1ccc(CSc2nc3ccncc3n2Cc2cccc(F)c2)cc1,2%,nt,nt,nt,nt,nt
CCCc1cc(N2CCOCC2)n2ncc(-c3ccccc3)c2n1,-6%,39*,9%,2%,4%,58*
N#Cc1nc(-c2cccs2)oc1NCCN1CCOCC1,-7%,2,11%,-2%,-13%,-10
O=C(C[n+]1ccc(C(=O)N/N=C/c2ccc(OCc3ccccc3)cc2)cc1)c1ccccc1,4%,54*,-3%,-4%,1%,62*
CCOc1ccc(/C=N/Nc2ccc(Cl)nn2)c(O)c1,-3%,7,-6%,1%,8%,58*
CCc1ccc(C2c3c(oc4ccc(F)cc4c3=O)C(=O)N2CCc2ccc(OC)cc2)cc1 (centres undefined),-1%,nt,nt,nt,nt,nt
COc1ccc(CCNC(=O)c2ccccc2C(=O)NCCc2ccc(OC)cc2)cc1,-2%,nt,-2%,nt,nt,nt
CCOc1ccc(-c2nnc(NC3=NCCCCC3)o2)cc1,3%,41*,9%,-8%,2%,73*
O=S(=O)(c1ccc(Br)s1)N1CCN(c2cccc(C(F)(F)F)c2)CC1,-1%,nt,nt,nt,nt,nt
O=C(NC(C1CC1)C1CC1)C1CCC(=O)N(CCCN2CCCC2=O)C1 (centres undefined),-6%,17*,3%,0%,-6%,13
CC(C)Oc1ccc(CNC(=O)c2sc3ncccc3c2-n2cccc2)cc1,-2%,nt,nt,nt,nt,nt
CC(C)(C)OC(=O)N1CCC(CC2CC(c3cccc(Br)c3)=NO2)(C(=O)NCC2CCCCC2)CC1 (centres undefined),3%,13*,-9%,-2%,10%,26
COc1ccc2nc(NC(=O)C34CC5CC(CC(NC(C)=O)(C5)C3)C4)sc2c1,-2%,49*,18%,-7%,nt,45*
CCn1c(SCC(=O)Nc2ccccc2OC)nc2ccccc2c1=O,6%,3,-4%,0%,6%,-19
